Compound activity: PubChem BioAssay, several laboratories
In the library only some 4.8% were active in any assay of this set; here they are far more common.
STAT1 activator = activators of IFN-gamma induced STAT1 signaling | NIH 3T3 STAT1-luciferase reporter, luminescence; 100% = IFN-gamma alone, no compound | activation (% of control), % at 5.5 µM | 200,000 tested, 2.6% active | AID 932;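 active means activation above the screen-wide mean activation plus 3 SD, cut at about 130% in these data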;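 further: raw ratio to IFN-gamma control signal so 100% means no change and 0% no light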
Wee1 degr inh = blocks degradation of human Wee1 kinase. P30291. HeLa Luc-Wee1K328M stability, luciferase luminescence; 100% = proteasome inhibitor MG132 effect. reporter increase, % at 5 µM. 220,000 tested, 1.2% active. AID 1321;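 active means activation above the mean of all tested compounds plus 3 SD, set per screening run, cut at about 8.8% in these data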;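 further: cells exposed to compound for 20 h before luminescence read; 0% = DMSO alone and 100% = MG132 at 30 µM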
Target sequence (P30291 whole entry K328M): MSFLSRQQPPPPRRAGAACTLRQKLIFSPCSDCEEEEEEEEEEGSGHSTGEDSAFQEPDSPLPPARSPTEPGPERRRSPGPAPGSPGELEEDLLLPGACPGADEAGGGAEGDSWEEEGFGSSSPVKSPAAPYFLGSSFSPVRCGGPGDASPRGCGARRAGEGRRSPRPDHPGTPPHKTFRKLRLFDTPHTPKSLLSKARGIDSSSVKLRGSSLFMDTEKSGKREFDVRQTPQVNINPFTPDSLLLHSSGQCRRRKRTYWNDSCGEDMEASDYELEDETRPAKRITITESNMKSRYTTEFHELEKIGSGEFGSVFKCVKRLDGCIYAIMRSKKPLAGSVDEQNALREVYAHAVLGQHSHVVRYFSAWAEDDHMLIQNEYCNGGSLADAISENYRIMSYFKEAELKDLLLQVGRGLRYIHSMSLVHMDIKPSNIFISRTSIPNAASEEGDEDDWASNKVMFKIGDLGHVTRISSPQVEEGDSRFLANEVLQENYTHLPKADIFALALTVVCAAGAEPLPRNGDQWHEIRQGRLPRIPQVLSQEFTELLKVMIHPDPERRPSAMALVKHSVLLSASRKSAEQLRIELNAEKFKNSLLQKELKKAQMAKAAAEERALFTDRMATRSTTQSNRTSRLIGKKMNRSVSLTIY
Hsp70 activator = transcriptional activators of Hsp70; HeLa Hsp70 promoter luciferase reporter, luminescence; scaled: vehicle 0, proteasome-inhibitor control 100%; activation, % at 10 µM; 200,000 tested, 0.04% active; AID 1203;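 active means activation above the mean across all tested compounds plus 3 SD, cutoff set per campaign, cut at about 5.5% in these data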;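 further: 100% = MG132 at 30 µM as the positive control and 0% = DMSO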
APP 5'UTR act = APP 5'UTR luciferase reporter activation. SH-SY5Y APP 5'UTR luciferase reporter, luminescence; zero percent = DMSO vehicle wells. activation, % at 2 µM. 190,000 tested, 1% active. AID 1276;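 active means activation above a set limit, based on mean plus 3 SD of controls, cut at about 140% in these data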
NF-kB neuron act = raises NF-kB expression in human neuronal cells; 190,000 tested, 1.6% active; fold change at 12.5 µM; NF-kB reporter expression; stronger effect = higher value; AID 1239; in the data active means fold change above about 3.3
APP 5UTR inh = APP translation inhibition; SH-SY5Y APP 5'UTR-luciferase reporter, luminescence; inhibition, % at 2 µM; 190,000 tested, 0.82% active; AID 1285;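 active means inhibition above a set limit, derived from the sample mean plus 3 SD, cut at about 45% in these data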
Wee1 degr conf = human Wee1 degradation inhibition, confirmation; activation, % at 5 µM; AID 1410; shares compounds with Wee1 degr inh; HeLa Luc-Wee1K328M degradation, luminescence; vehicle 0%, proteasome-blocked wells 100%; 1,100 tested, 4% active; in the data active means activation above about 8.9%
Numbers without * were called inactive; x = not tested or not shown.

SMILES	STAT1 activator	Wee1 degr inh	Hsp70 activator	APP 5'UTR act	NF-kB neuron act	APP 5UTR inh	Wee1 degr conf
COc1ccc(CCNC(=O)C2CCN(S(=O)(=O)c3ccc(Cl)cc3)CC2)cc1OC	89	-1	-1	10	0.95	-10	x
Cc1cc(C)nc(NS(=O)(=O)c2ccc(NC(=S)NC(=O)C(C)C)cc2)n1	101	0	0	18	1.4	-18	x
CCC(C)(C)C1CCC(=NNC(=S)Nc2cccnc2)CC1 (centres undefined)	107	1	0	17	0.86	-17	x
CC1=Nc2cc(C(=O)NCCCOC(C)C)ccc2Sc2ccccc21	110	2	0	-1	0.97	1	x
CCOC(=O)C1=C(C)NC(=S)NC1/C=C/c1ccccc1 (centres undefined)	85	16*	0	7	0.75	-7	5
N#C/C(=C\c1ccc(N2CCCCC2)o1)C(N)=O	117	-3	0	30	1.3	-30	x
CCCCN(C(=O)c1ccc2c(c1)OCO2)c1ccccc1	100	14*	0	-6	0.94	6	0
O=C(COC(=O)c1cc(=O)c2ccccc2o1)NC1CCCCC1	90	17*	0	-4	0.88	4	3
CCCc1cc(=O)n2[nH]c(-c3ccc(C)cc3)cc2n1	118	13*	0	102	2.5	-102	5
O=C(NCc1cccs1)c1cccc(Nc2nc3ccc(Br)cc3[nH]2)c1	103	15*	0	-7	0.91	7	3
Cc1cc(C)nc(SCc2cc(=O)c(OC(=O)c3ccc(Br)o3)co2)n1	87	3	0	-4	0.93	4	x
Cc1ccc2cc3c(N)c(C(=O)Nc4c(C)[nH]c(=O)[nH]c4=O)sc3nc2c1	91	12*	0	-4	1.2	4	-2
Cc1ccc(C(=O)C(O)C(c2ccc(C)cc2)N2CCCCC2)cc1 (centres undefined)	103	2	0	9	0.93	-10	x
C=CCn1c(SCC(=O)Nc2ccccc2CC)nnc1-c1ccncc1	93	13*	0	11	1.1	-11	3
COCCOC(=O)c1c(C)oc2ccc(OCc3ccccc3)cc12	90	14*	0	-16	1.3	16	0
O=S(=O)(NCCC1=CCCCC1)c1cccc2nsnc12	91	4	0	-11	0.85	11	x
COc1ccc(Nc2nc(S(=O)(=O)c3ccc(C)cc3)c(Cl)s2)cc1	99	11*	0	21	0.95	-21	2
CS(=O)(=O)Nc1cccc(C2=NN(S(C)(=O)=O)C(c3ccccc3)C2)c1 (centres undefined)	96	3	0	-8	1.4	8	x
COc1ccccc1-c1nnc(Nc2nc3c(OC)cccc3s2)o1	127	15*	0	-87	2.5	87*	4
COc1ccccc1N1CCN(C2=Nc3cccc4cccc2c34)CC1	127	15*	0	85	2	-85	2
O=C(/C=C/c1ccco1)Nc1nc(-c2ccc(F)c(F)c2)cs1	x	3	x	x	x	x	x
O=C(O)c1ccccc1N(Cc1ccccc1)C(=O)CO/N=C/c1ccccc1	99	-4	0	-18	0.91	18	x
COc1ccccc1NC(=O)CNC(=O)c1ccc(F)cc1	102	11*	0	-20	1.2	20	1
O=C1CSC(=S)N1/N=C/c1ccc(O)c(O)c1O	x	6	x	x	x	x	x
COCCn1c(SCC(=O)Nc2ccccc2)nc2c(oc3ccccc32)c1=O	85	-1	0	-11	1.1	11	x
SMILES	STAT1 activator	Wee1 degr inh	Hsp70 activator	APP 5'UTR act	NF-kB neuron act	APP 5UTR inh	Wee1 degr conf
CC(=O)Nc1ccc(S(=O)(=O)NCc2ccncc2)cc1	74	12*	0	7	1.1	-7	-1
N#Cc1cccc(NC(=O)CSc2nnc(-c3n[nH]c4ccccc34)o2)c1	103	22*	0	71	1.4	-71	3
O=C(Cn1nnc(-c2ccccc2F)n1)Nc1cccc2ncccc12	94	-4	0	14	1.3	-14	x
Cn1c(=O)c2c(ncn2CC(=O)NC(C)(C)C)n(C)c1=O	102	0	0	-2	0.95	2	x
Cc1ccc(NC2=C(N3CCCCC3)C(=O)c3ccccc3C2=O)cc1	107	-3	0	25	0.54	-25	x
S=C(NCCN1CCOCC1)Nc1cccc(Cl)c1	100	15*	0	17	1.6	-17	-1
O=C(Cn1cnc2ccccc2c1=O)OCC(=O)c1ccc2c(c1)OCCO2	98	11*	0	9	1	-9	1
O=C(Nc1ccc(OC(F)(F)F)cc1)Nc1cccc([N+](=O)[O-])c1	84	17*	0	31	1.4	-31	2
O=C1CCC/C(=N\NC(=O)c2ccc(COc3ccccc3-c3ccccc3)cc2)C1	95	-3	0	5	1.2	-5	x
CC(=O)c1ccc(NC(=O)/C=C/c2ccc(C)cc2)cc1	107	-2	0	10	1.4	-10	x
CCC(=O)Oc1ccc(C(=O)Nc2ccc([N+](=O)[O-])cc2)cc1	134*	12*	0	44	1.2	-44	3
COc1cc(NC(=O)Cn2ccsc2=N)cc(OC)c1	x	13*	x	x	x	x	-1
CC(=O)NS(=O)(=O)c1ccc(NC(=O)c2ccccc2F)cc1	105	6	1	2	1.1	-2	x
Cc1nn(Cc2ccccc2)c(Cl)c1/C=N/NC(=O)CNc1cccc(C(F)(F)F)c1	110	-2	0	5	1.3	-5	x
CCOC(=O)c1ccccc1NC(=O)CN(c1ccc(OCC)cc1)S(C)(=O)=O	94	12*	0	-52	1.4	52*	4
Nc1ccccc1SCc1cn2cccnc2n1	107	3	0	17	1.1	-17	x
c1cc2c3c(cccc3c1)C(N1CCN(C3=Nc4cccc5cccc3c45)CC1)=N2	95	0	0	0	x	0	x
CCn1c(=S)[nH]c2cc(C(=O)OC)ccc2c1=O	88	-2	0	12	1.2	-12	x
Cc1ccc(C2=CSC3=NNC4(CCCCC4)NN23)cc1	103	0	0	6	2.9	-6	x
O=C(Cn1cnc2ccccc2c1=O)Nc1ccc2c(c1)OCCO2	130*	11*	0	94	1.1	-94	6
O=C(O)c1ccc(CSc2nnc(COc3ccccc3)o2)cc1	100	14*	0	1	1.1	-1	4
